# Tau fluor cs: Counterscreen qHTS for Inhibitors of Tau Fibril Formation, Fluorescence Polarization | tau K18 P301L Alexa594 fluorescence, heparin fibrillization | Potency, µM (titrated, usually from 57.7 µM) | 280,000 compounds, 0.93% hits | AID 1463, 2008; further: nearly all actives have a fitted effect of over 55% in size
#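 Human K18 P301L tau (15 uM unlabeled plus 0.24 uM Alexa 594-labeled, final) in 100 mM sodium acetate pH 7 was mixed with compound and 20 uM heparin and incubated 6 hr at 37 C.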
# FBPA coupling cs: qHTS Assay for Inhibitors of Fructose-1,6-bisphosphate Aldolase from Giardia Lamblia: Coupling assay counterscreen; coupling enzyme system counterscreen, AmpLite Red fluorescence; activity change, negative = inhibition, % at 58.2 µM, hits read low; 290,000 compounds, 0.67% hits; in the data active means activity change below about -30%
#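 Counterscreen of the coupled detection system alone, without aldolase: glyceraldehyde-3-phosphate coupling enzymes plus AmpLite Red readout. Compounds at 57.5 uM final, 10 min RT preincubation, 20 min RT reaction, fluorescence 525/598 nm.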
# Tau FP inhib: qHTS for Inhibitors of Tau Fibril Formation, Fluorescence Polarization; Microtubule-associated protein tau (Homo sapiens), P10636; K18 P301L tau heparin fibrillization, Alexa594 FP, 6 h; Potency, µM (doses to about 57.7 µM), actives largely listed as inhibitors; 280,000 compounds, 0.39% hits; further: nearly all actives have a fitted effect of over 55% in size
# Target sequence (P10636 561-689 P618L limits assumed): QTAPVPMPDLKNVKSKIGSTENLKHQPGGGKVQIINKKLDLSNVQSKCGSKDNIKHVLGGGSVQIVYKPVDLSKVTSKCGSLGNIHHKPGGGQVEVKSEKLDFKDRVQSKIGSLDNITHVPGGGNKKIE
#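 Recombinant K18 P301L […], labeled with Alexa 594 at 0.24 uM over 15 uM unlabeled; heparin inducer 20 uM final; 37 C, 6 hr; FP endpoint.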
# Tau fibril ThT: qHTS for Inhibitors of Tau Fibril Formation, Thioflavin T Binding; Potency, µM (doses to about 57.4 µM), most hits filed as inhibitors; 270,000 compounds, 2.1% hits; AID 1460, 2008; recombinant tau K18 P301L (four-repeat tau fragment), heparin-induced fibrillization, ThT fluorescence; Microtubule-associated protein tau (Homo sapiens), P10636; further: nearly all actives have a fitted effect of over 55% in size
#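 Recombinant human tau K18 fragment […] carrying P301L, 15 uM unlabeled plus 0.24 uM Alexa 594-labeled, was fibrillized with 20 uM heparin in 100 mM sodium acetate pH 7 for 6 hr at 37 C; 30 uM ThT fluorescence read after 1 hr.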
# Numbers stand for hits; i = inactive; ? = inconclusive; nt = no result shown; ! = not active in a repeat; [ ] = another dose, or the depositor's remark. Shown are actives, neighbours in structure and some others; about 2.7% of the full set was active somewhere. Unless noted, the call rests on the fitted dose curve; in most records, active means well fitted curve in the direction sought with a large enough effect; inconclusive means small, poorly fitted or top-dose-only effect, or another doubt; inactive means no such curve, though single readings can be large; an effect the other way counts as inactive or inconclusive.
SMILES,Tau fluor cs,FBPA coupling cs,Tau FP inhib,Tau fibril ThT
Brc1cc2[nH]cnc2c2ccccc12,?,-39,i,?
Cc1ccc2[nH]c3c(N4CCN(Cc5ccc6c(c5)OCO6)CC4)ncnc3c2c1,i,i,?,?
CCCOC(=O)c1ccc(NC(=O)Cc2csc(C)n2)cc1,i,nt,i,i
Cc1ccc(C(C)C)c(OCCSc2nc3ccccc3n2CC(O)CO)c1 (configuration not stated),i,nt,i,i
Cc1cccc(NC(=O)CSC2=Nc3ccccc3C3=NC(CCC(=O)NCc4ccco4)C(=O)N23)c1 (configuration not stated),i,nt,i,i
COc1ccccc1N1CCN(CC(=O)Nc2nc(C)c(C(=O)N(C)C)s2)CC1,nt,i,nt,nt
O=[N+]([O-])c1nn(-c2ccc3c(c2)OCCO3)n(O)c1=Nc1ccc(Cl)cc1,?,i,?,14µM
COc1ccccc1-n1c(=O)c(C#N)c(-c2ccc([N+](=O)[O-])cc2)c2cc(C(=O)c3cc(F)ccc3O)cnc21,i,i,i,i
COc1cccc(CNC(=O)CSc2ncc(S(=O)(=O)c3ccc(C)c(Cl)c3)c(=O)[nH]2)c1,i,nt,i,i
CCc1nnc(NC(=O)CN2C(=O)/C(=C/c3cc(OC)c(OC)c(OC)c3)SC2=S)s1,?,i,?,7.94µM
CC(=O)OCC1OC(Oc2cc(OC(C)=O)c3c(=O)cc(-c4ccc(OC(C)=O)c(OC(C)=O)c4)oc3c2)C(OC(C)=O)C(OC(C)=O)C1OC(C)=O (configuration not stated),?,i,?,?
Cc1ccc(O)c(N=Nc2ccccc2)n1,i,i,i,17.8µM
Cc1cccc(N2CCN(C(=O)Cn3ncc4c3-c3cc(C)ccc3OC4)CC2C)c1 (configuration not stated),i,nt,i,i
NCCNc1ccc([N+](=O)[O-])c(Sc2nc3ccccc3[nH]2)c1,?,i,i,?
O=C(Nc1nc2ccccc2c(=O)s1)c1ccc(F)cc1Cl,nt,i,nt,nt
COc1ccc(/C=C/C(=O)Nc2ccc3nc4c(c(Nc5ccc(OC)c(OC)c5)c3c2)CCCC4)cc1,15.8µM[quencher],nt,i,25.1µM
CC(C)(C)OC(=O)CN1C(=O)S/C(=C\c2ccc(-c3cccc(C(=O)O)c3)o2)C1=O,nt,i,nt,nt
Cc1cccc(-c2nc(SCC(=O)Nc3ccc4c(c3)OCCO4)c(-c3ccccc3)[nH]2)c1,8.9µM[quencher],nt,i,i
CCOC(=O)N1CC=C2C(C#N)=C(N)C(C#N)(C#N)[C@H](c3ccsc3)[C@H]2C1,i,i,?,?
COc1ccc(Nc2ncnc3onc(C)c23)cc1Cl,i,nt,i,i
CCOc1ccc(C(=O)NCc2ccc3c(c2)OCO3)cc1OCC,nt,i,nt,nt
OC(COCC(F)(F)C(F)(F)C(F)(F)C(F)F)Cn1c2ccc(Cl)cc2c2cc(Cl)ccc21 (configuration not stated),?,i,10µM,i
COc1ccc(CCNC(=O)c2cccc(-n3cnc4cccnc43)c2C)cc1OC,i,nt,i,i
CCOC(=O)C1=C(C)Nc2ccc(C)cc2S1,?,i,i,16µM
CCC(=O)Nc1ccc(SC#N)cc1C,i,i,?,8.9µM
SMILES,Tau fluor cs,FBPA coupling cs,Tau FP inhib,Tau fibril ThT
COc1ccc(CC(=O)Nc2ccc3nc(Nc4ccc(OC)cc4)cc(C)c3c2)cc1,3.5µM[quencher],nt,i,?
N#C/C(=N\Nc1ccc(Cl)cc1)C(=O)c1ccsc1,?,i,i,5.01µM
Cc1cccc(N2CCN(C(=O)Nc3ccc(F)cc3)CC2C)c1 (configuration not stated),i,nt,i,i
COC(=O)N/N=C/c1cccs1,i,i,i,i
Oc1ccc(O)c2c1C1c3ccccc3C2c2ccccc21,nt,i,nt,nt
COc1ccc(-c2nc(SCC(=O)Nc3ccc4c(c3)OCCO4)c(-c3ccc(C)cc3)[nH]2)cc1OC,7.94µM[quencher],nt,i,?
O=C(O)c1ccc(-c2nc(-c3ccccc3)c(-c3ccccc3)[nH]2)cc1,i,i,i,i
O=C1c2ccccc2-c2onc3c(Br)cc(NC4CCCCC4)c1c23,i,nt,?,11µM
Brc1ccc(-c2cn3nc4c(nc3n2)CCCC4)cc1,?,i,?,18µM
COc1ccccc1[C@H]1C(c2ccccc2)=NN(c2ccccc2)[C@@H]1CO,31.6µM[quencher],i,i,?
COc1ccc2cc3c(N)nn(C(=O)Cc4c[nH]c5ccccc45)c3nc2c1,20µM[quencher],i,i,nt
N#Cc1c(Nc2ccccc2)s[nH]c1=O,?,i,15.8µM,nt

# From PubChem BioAssay
